Reference: the supplement of paper PMC11732987, “Enantioselective OTUD7B fragment discovery through chemoproteomics screening and high-throughput optimisation” (Communications Chemistry, 2025)

Biological target: T1, USP38 (UniProt Q8NB14)
T1 sequence (whole entry): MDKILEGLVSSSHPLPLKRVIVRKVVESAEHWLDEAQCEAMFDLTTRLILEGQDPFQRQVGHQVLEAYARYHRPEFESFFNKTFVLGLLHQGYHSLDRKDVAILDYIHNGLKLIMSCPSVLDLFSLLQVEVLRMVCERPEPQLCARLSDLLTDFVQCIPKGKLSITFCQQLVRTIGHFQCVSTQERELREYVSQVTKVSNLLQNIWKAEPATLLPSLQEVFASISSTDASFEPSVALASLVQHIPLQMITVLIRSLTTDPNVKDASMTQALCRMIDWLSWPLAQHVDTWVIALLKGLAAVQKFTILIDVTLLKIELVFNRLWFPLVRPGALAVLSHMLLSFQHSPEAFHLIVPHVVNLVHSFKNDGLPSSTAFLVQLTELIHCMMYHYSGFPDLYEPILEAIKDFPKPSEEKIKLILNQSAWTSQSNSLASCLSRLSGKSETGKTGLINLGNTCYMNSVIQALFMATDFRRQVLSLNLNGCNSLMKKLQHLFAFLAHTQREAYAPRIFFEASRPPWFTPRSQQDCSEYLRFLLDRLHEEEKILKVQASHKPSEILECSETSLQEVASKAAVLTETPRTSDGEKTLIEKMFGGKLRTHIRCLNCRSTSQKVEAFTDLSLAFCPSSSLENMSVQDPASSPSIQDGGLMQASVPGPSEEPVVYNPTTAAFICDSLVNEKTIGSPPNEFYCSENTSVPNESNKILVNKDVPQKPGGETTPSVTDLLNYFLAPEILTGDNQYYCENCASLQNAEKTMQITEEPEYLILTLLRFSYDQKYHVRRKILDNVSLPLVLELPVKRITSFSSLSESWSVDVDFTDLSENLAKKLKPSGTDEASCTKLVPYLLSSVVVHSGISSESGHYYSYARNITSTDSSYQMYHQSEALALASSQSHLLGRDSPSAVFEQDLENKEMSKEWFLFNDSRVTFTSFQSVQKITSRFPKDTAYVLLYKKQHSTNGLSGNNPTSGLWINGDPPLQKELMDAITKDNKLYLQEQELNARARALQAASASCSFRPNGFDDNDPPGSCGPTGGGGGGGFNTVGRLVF
Assay: log2 ratio of Biotin-Ahx-Ub-VS probe labelling (compound/DMSO); higher = less target engagement, active = hit call of the paper (q ≤ 0.05, log2 ratio ≤ -1)
Conditions: treatment time: 3 h
How it was run: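 Average ratios of compound to vehicle were obtained by unpaired t-test. Beforehand, 495 µg samples of HEK293T lysate in buffer with protease inhibitors were treated in triplicate with compound over a concentration series or vehicle for 3 h, then with 0.5 µM final Biotin-Ahx-Ub-VS for 1 h. Labelled deubiquitinases were NeutrAvidin-enriched, digested and quantified label-free by diaPASEF LC-MS/MS in Spectronaut, normalised to the global median. Values are log2 and cover proteins with at least two unique peptides.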

Measured: log2 ratio of Biotin-Ahx-Ub-VS probe labelling

O=C(CCl)N[C@H]1CCCc2ccccc21
inactive: compound concentration: 0.78uM -0.147 | compound concentration: 1.56uM -0.192 | compound concentration: 3.13uM -0.169 | compound concentration: 6.25uM -0.0221 | compound concentration: 12.5uM -0.0585 | compound concentration: 25uM -0.166 | compound concentration: 50uM -0.069 | compound concentration: 100uM -0.102 | compound concentration: 200uM -0.211
